# The whole screen tested about 2,100 compounds, of which about 770 (37%) were called active. This is one part of the list. Values without a mark were called inactive.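 How the source made its calls: active means by-eye trace score of 1 for enhancers or -1 for inhibitors, so actives lie on both sides (some results past the limit were not filed as active); inactive means score 0, or 3 fluorescent, or 4 baseline rise.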
# Target: G protein-activated inward rectifier potassium channel 2 (Homo sapiens) + G protein-activated inward rectifier potassium channel 1 (Homo sapiens) (UniProt P48051+P48549)
# Sequence (P48051 whole entry, looked up): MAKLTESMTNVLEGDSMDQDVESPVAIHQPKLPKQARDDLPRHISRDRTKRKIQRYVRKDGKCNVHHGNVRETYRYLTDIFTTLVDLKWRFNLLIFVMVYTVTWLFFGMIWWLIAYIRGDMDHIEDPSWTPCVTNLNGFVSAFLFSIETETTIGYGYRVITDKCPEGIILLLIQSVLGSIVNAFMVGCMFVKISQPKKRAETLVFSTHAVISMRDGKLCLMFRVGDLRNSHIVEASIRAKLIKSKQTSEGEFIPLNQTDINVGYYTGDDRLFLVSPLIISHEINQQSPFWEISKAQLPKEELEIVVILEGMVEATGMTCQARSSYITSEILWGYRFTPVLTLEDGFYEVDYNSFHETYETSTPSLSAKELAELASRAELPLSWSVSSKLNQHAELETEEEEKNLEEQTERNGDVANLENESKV
# Sequence (P48549 whole entry, looked up): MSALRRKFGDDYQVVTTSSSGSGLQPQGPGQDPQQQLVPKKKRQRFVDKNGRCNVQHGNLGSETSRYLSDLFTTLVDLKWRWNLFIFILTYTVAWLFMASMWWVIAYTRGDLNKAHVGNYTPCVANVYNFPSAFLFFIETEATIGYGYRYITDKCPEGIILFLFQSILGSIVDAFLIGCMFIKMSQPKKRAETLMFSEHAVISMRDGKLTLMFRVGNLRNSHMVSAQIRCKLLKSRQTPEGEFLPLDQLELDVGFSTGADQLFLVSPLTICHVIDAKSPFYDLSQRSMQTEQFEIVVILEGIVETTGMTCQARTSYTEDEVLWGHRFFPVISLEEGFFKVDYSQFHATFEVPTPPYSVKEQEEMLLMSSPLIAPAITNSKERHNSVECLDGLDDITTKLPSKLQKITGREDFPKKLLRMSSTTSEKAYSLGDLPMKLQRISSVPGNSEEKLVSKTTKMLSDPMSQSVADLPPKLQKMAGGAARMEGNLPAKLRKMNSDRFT
# Assay: GIRK1/2 thallium flux modulators, retest, confirmation, cell-based, HEK293 rmGlu8/hGIRK1/2, FluoZin-2 (AID 623911)
# Conditions: HEK293 rmGlu8/hGIRK1/2, thallium flux FluoZin-2; actives lie on both sides; glutamate co-added at its EC20 level
row,Structure (SMILES),manual score
1,O=C1N=C(c2ccccc2)S/C1=C\c1cccs1,0
2,CNC(=O)c1ccc2nc(NC(C)=O)sc2c1,-0.5
3,COC(=O)c1ccc(CSc2nc3c(c(=O)n2-c2ccc(F)cc2)SCC3)o1,0
4,O=c1c2cc(F)ccc2[nH]c(=S)n1CCCN1CCOCC1,0
5,CCC(=O)N1c2ccc(C)cc2C2=NNC(=S)NC21O (configuration not stated),0
6,CC(C)c1nc(N2CCOCC2)c(C#N)c2c1CCCC2,0
7,CCN1CCN(C(=O)c2ccc3c(=O)n(C4CCCC4)c(=S)[nH]c3c2)CC1,0
8,CC(C)(C)c1csc(NC(=O)c2ccc3nccnc3c2)n1,0
9,O=C(Nc1ccc2oc(-c3ccncc3)nc2c1)c1c(F)c(F)c(F)c(F)c1F,0
10,COCCn1c(CN(Cc2ccccc2)Cc2ccccc2)nc2c1c(=O)n(C)c(=O)n2C,-1 (active)
11,Fc1ccccc1NC(=S)NN(Cc1ccccc1)c1ccccc1,-1 (active)
12,Cc1ccc2nc(NC(=S)NC(=O)c3cccs3)sc2c1,0
13,CCN(CC)c1cnn(C/C(=N\OC)c2ccc(Cl)cc2)c(=O)c1Br,-1 (active)
14,COc1ccccc1Nc1ccc(Nc2ccccc2OC)nn1,1 (active)
15,CCOC(=O)c1c(C)n(C)c2ccc(O)c(CN3CCC(C)CC3)c12,-1 (active)
16,O=S(=O)(c1ccc(Cl)c(F)c1)N1CCC(c2nc(-c3ccncc3)no2)CC1,1 (active)
17,CN(C)c1nc(OCCNC(=O)COc2ccc(Cl)cc2Cl)nc(N2CCOCC2)n1,-1 (active)
18,Cc1[nH]n(-c2ccc(Cl)cc2)c(=O)c1/C=N/c1nnc(-c2ccccc2)s1,1 (active)
19,CCc1ccc(NCc2cc3c(C)nn(-c4ccccc4)c3[nH]c2=O)cc1,0
20,C=CCn1c(=S)[nH]c2nc3c(cc2c1=O)CCCC3,1 (active)
21,O=C(COc1ccc(Br)cc1Cl)NC(=S)N1CCc2ccccc21,0.5
22,CCc1ccc(NC(=S)NNC(=O)c2ccccc2OC(F)F)cc1,1 (active)

row,Structure (SMILES),manual score
1,CN(C)S(=O)(=O)c1cccc(NC(=S)Nc2ccc(Cl)cc2Cl)c1,1 (active)
2,C=CCn1c(SCC(=O)Nc2sc(C)c(C)c2C(=O)OCC)nnc1-c1sc(N)nc1C,-1 (active)
3,Cc1nc2nc(Cc3ccccc3)[nH]n2c(=O)c1Cc1ccccc1,0
4,CCCOc1ccc(C(=O)NNC(=S)NC(=O)CC)cc1,1 (active)
5,CCCCC(=O)Nc1ncc2c(n1)CC(C)(C)CC2=O,0
6,CCc1nc(N2CCOCC2)c(C#N)c2c1CCCC2,0
7,CN=C1S/C(=C\c2cc(C)n(-c3ccccc3F)c2C)C(=O)N1C,0
8,CC(/C=N/n1c(COc2ccccc2)n[nH]c1=S)=C\c1ccccc1,0
9,CCCn1c(=O)c2ccccc2n2c(SCCOc3ccccc3F)nnc12,-1 (active)
10,O=C(CSc1nnc(-c2c[nH]c3ccccc23)n1-c1ccc(F)cc1)NCc1ccco1,-0.5
11,O=C(Nc1ccccc1C(=O)N/N=C/c1ccco1)c1ccccc1,0.5
12,O=C(NC(=S)NCCc1ccccc1)c1ccco1,1 (active)
13,O=c1c(-c2ccc(Cl)cc2)[n+]([O-])c2ccccc2n1O,2
14,CCOc1ccccc1N1CCN(S(=O)(=O)c2cccs2)CC1,0
15,Cc1ccc(C(=O)N/N=C/C2=Cc3ccccc3OC2C)cc1 (configuration not stated),0
16,O=C(NC(=S)N1CCCc2ccccc21)c1ccc(Br)cc1,1 (active)
17,CCc1nc(SCC(=O)Nc2nnc(CC)s2)c2c(C)c(C)sc2n1,0
18,CC(=O)Nc1ccc(S(=O)(=O)NC(C(=O)O)C2=CCC=CC2)cc1 (configuration not stated),0
19,CC(C)(C)C(=O)Nc1nc2c(s1)COc1ccccc1-2,-0.5
20,COc1cc(/C=C2/SC(=S)NC2=O)ccc1OS(=O)(=O)c1ccc(C)cc1,0
21,Cc1cccc(-n2c(C)nc3sccc3c2=O)c1,0
22,S=c1[nH]nc(CSc2nc3ccccc3s2)n1C1CCCCC1,0

row,Structure (SMILES),manual score
1,COc1ccc(Nc2nc(C)cc(C)c2C#N)cc1OC,0
2,O=C1/C(=C\c2ccccn2)SC(=S)N1Nc1ncc(C(F)(F)F)cc1Cl,0
3,O=C(COC(=O)CCC1CCCC1)Nc1nc2c(F)c(F)c(F)cc2s1,0.5
4,COc1cccc(NC(=O)C(Sc2nc3ccccc3c(=O)n2CC(C)C)c2ccccc2)c1 (configuration not stated),0
5,O=C(/C=C/c1ccccc1)c1cc(Br)ccc(=O)c1O,1 (active)
6,O=C(Nc1cccc(S(=O)(=O)c2cccc(NC(=O)C3CC3)c2)c1)C1CC1,0
7,O=C(Nc1ccc(SC(F)F)cc1)C12CCC(CC1)C2,1 (active)
8,O=C(CN1C(=O)c2cccc3cccc(c23)C1=O)N1CCN(c2ccccn2)CC1,3
9,Cc1ccc(C)c(NC(=S)NNC(=O)c2csc3c2CCCC3)c1,1 (active)
10,O=C1NC(=S)S/C1=C\c1ccc(SCc2ccccc2)o1,0.5
11,Cc1ccc(OCC(=O)N/N=C/c2cccn2C)cc1,0
12,Cc1cccc(CSc2cccc3cccnc23)c1,0
13,Cc1nnc(NC(=O)CCSc2ccccc2)s1,0
14,CCOC(=O)c1cccc(-n2c(C)cc(C=O)c2C)c1,0
15,CC(C)(C)NC(=O)C(=O)NNC(=O)COc1ccc(Br)cc1,1 (active)
16,O=C(CSc1nc(CCC2CCCC2)nc2ccccc12)NCc1ccc2c(c1)OCO2,1 (active)
17,O=C(Nc1ccc(-c2nc3ccccc3o2)cc1)c1cc(-n2cnnc2)ccc1Cl,0
18,COc1ccc(Br)cc1CNC(=O)Nc1cccs1,1 (active)
19,C=C(C)C1CC=C(C)/C(=N/NC(=S)Nc2ccccc2)C1 (configuration not stated),0
20,Cc1cc(C(=O)CSc2nnc(-c3ccncc3)n2-c2ccccc2)c(C)n1C,0
21,COc1ccc(-c2nnc(CSc3nc4ccccc4c(=O)n3C)o2)cc1OC,-1 (active)
22,Cc1[nH]n(-c2ccccc2)c(=O)c1/C=N/c1ccccn1,0

row,Structure (SMILES),manual score
1,CCOC(=O)c1ccccc1NC(=O)CSc1nnc(Cc2cccn2C)n1-c1ccc(C)cc1,-1 (active)
2,CCOc1ccc(NC(=O)CCC(=O)c2ccc(-c3ccccc3)cc2)cc1,0
3,COc1ccc(C(=O)N2C(=S)NC(=O)/C2=C\c2ccc(C)cc2)cc1,0
4,NC(=O)COc1ccc(C2c3c(oc4ccccc4c3=O)C(=O)N2CC2CCCO2)cc1 (configuration not stated),0
5,Cc1ccc(-c2[nH]nc3c2C(c2ccoc2)C(C#N)=C(N)O3)cc1C (configuration not stated),0
6,COc1ccc2occ(C(=O)c3ccc(N=C(C)N(C)C)cc3)c2c1,-1 (active)
7,FC(F)(F)c1cnc(NNC(=S)Nc2ccccc2Cl)c(Cl)c1,1 (active)
8,COC(=O)Nc1nc(C)c(C(=O)N(C)C)s1,0
9,CCC1(C)Cc2c(sc3c2c(=O)n(C)c2nnc(SCc4ccc5c(c4)OCO5)n32)CO1 (configuration not stated),0
10,Cc1cccc(C)c1NC(=S)NC(=O)CCc1ccccc1,0
11,COC(=O)CSC1=NS(=O)(=O)c2ccccc21,-1 (active)
12,O=C(Nc1nc(-c2ccccc2)c(-c2ccccc2)o1)c1ccc(F)cc1,1 (active)
13,CCC1=NN(C(=O)c2cccc(Br)c2)C(O)(c2ccc(Br)cc2)C1 (configuration not stated),0
14,Cc1cccc(NC(=O)CN(c2ccc(C(C)C)cc2)S(=O)(=O)c2c(C)nn(C)c2C)n1,-0.5
15,COc1cccc(NC(=O)Nc2cccs2)c1,1 (active)
16,Fc1ccccc1CNC(=S)Nc1ccc(Cl)cc1,1 (active)
17,CCn1c(SCC(=O)c2cc(C)n(CC3CCCO3)c2C)nc2ccccc21 (configuration not stated),-1 (active)
18,COc1ccc(-c2nc(C#N)c(NCCCN(C)C)o2)cc1OC,0
19,COC(=O)c1sc(NC(=S)NC(=O)c2ccccc2Cl)nc1C,1 (active)
20,Cc1cc2nc(CCN(C(=S)NCC(C)C)C3CCCC3)[nH]c2cc1C,0
21,CCOC(=O)c1c(C)[nH]c(=S)c(C#N)c1-c1ccc(Cl)cc1,0
22,C=CCN(CC=C)C(=S)NC(=O)c1ccc(-c2ccccc2)cc1,1 (active)

row,Structure (SMILES),manual score
1,O=S(=O)(Nc1ccccc1N1CCCCC1)c1ccc(Cl)s1,0
2,CCOc1ccccc1C(=O)N1c2ccccc2Sc2ccccc21,-1 (active)
3,COC(=O)C(C)N(C(=O)c1cccc2ccccc12)c1c(C)cccc1C (configuration not stated),-1 (active)
4,C1CCC2(CC1)OCC1(CO2)COC2(CCCCC2)OC1,0
5,O=C(NC(=S)Nn1cnc2c(cnn2-c2ccccc2)c1=O)c1ccc(Oc2ccccc2)cc1,0
6,C/C(=N/NC(=O)c1cc(Cl)ccc1O)C12CC3CC(CC(C3)C1)C2,0
7,CCOc1ccc(-n2c(SCc3nc(-c4cccs4)no3)nnc2-c2ccncc2)cc1,0
8,S=C(NN=C1C2CC3CC(C2)CC1C3)Nc1ccccc1,0
9,COc1ccc(OC)c(Nc2ncnc3c2cnn3-c2cccc(C)c2)c1,0
10,S=C(NCc1ccc(Cl)cc1Cl)Nc1ccccc1,1 (active)
11,Cc1conc1NC(c1cccs1)c1ccc2cccnc2c1O (configuration not stated),0
12,c1ccc(Cc2nnc(-c3ccccc3)o2)cc1,0
13,O=C1CCC(/C=C/c2ccccc2)=NN1Cc1ccc(Cl)c(Cl)c1,0
14,O=C1c2ccsc2SCCN1Cc1c(Cl)cccc1Cl,-1 (active)
15,COC(=O)c1c(NS(=O)(=O)Cc2ccccc2)sc2c1CCCC2,1 (active)
16,O=C(NC(=S)Nc1ccc(N2CCCCC2)cc1)c1ccco1,1 (active)
17,CCN(CC)c1ccc2cc(C(=O)NNC(=O)c3ccc(S(=O)(=O)N4CCCCC4)cc3)c(=O)oc2c1,0
18,CCCCn1c(=O)nc2n(-c3ccccc3)c3ccccc3cc-2c1=O,0
19,O=C(CNC(=S)NC(=O)c1cccs1)c1ccccc1,1 (active)

# From PubChem BioAssay AID623911 (Vanderbilt High Throughput Screening Facility, 2012)
